Laboratory results published in PubChem BioAssay AID1347416 (National Center for Advancing Translational Sciences (NCATS), 2020).
Screen size: about 4,100 compounds; about 1,600 (39%) were called active. About 25% were inconclusive and are not listed. This is one part of the list. Unmarked numbers belong to inactive results. Calls come from the whole dose curve; as a rule, active = well fitted inhibition curve with a large enough effect; inconclusive = small, poorly fitted or top-dose-only effect; inactive = no such curve, though single readings can be large or run the other way.

Experiment: qHTS Validation assay for Inhibitors of Plasmodium falciparum Dd2 growth in vitro; note: nearly all actives have a fitted effect of over 70% in size
Conditions: P. falciparum Dd2 in RBCs, SYBR Green growth, 72 h; series mostly up to 28.7 µM; activity change, negative = inhibition: at the top concentration
Method in brief: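 P. falciparum Dd2-infected red blood cells (2.5% hematocrit, 0.3% parasitemia) grown 72 h at 37 °C under 5% O2 with compounds in a titration, 29 uM to 0.5 nM final. Growth read as SYBR Green-1 fluorescence after ~16 h lysis; artesunate 300 nM as positive control.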
% is set by controls: 0 for no effect and ±100 for the full control effect; potency is the fitted concentration of half-maximal effect.

SMILES	activity change, negative = inhibition	Potency
O=C(NCc1ccccc1)c1ccccc1OC1CN(Cc2ccc(O)c(F)c2)C1		15 µM (active)
Cc1ccc(-c2noc(-c3ccc(N4CCCC4)c([N+](=O)[O-])c3)n2)cc1	-4.43%	
CCN(CC)CCCNC(=O)C1CCN(S(=O)(=O)CC)CC1	9.31%	
COc1nc(N(C)S(=O)(=O)c2ccc(C)cc2)nc(C)c1Br	21.9%	
COCC(=O)N1CCc2nc(-c3ccccc3)nc(-c3ccc(Cl)cc3)c2C1	0%	
Cc1noc(C)c1CSc1nc2sc3c(c2c(=O)n1C)CCCC3		8.41 µM (active)
Cc1cccc(N2CCN(C(=O)CCc3nnc4n(CC(C)C)c(=O)c5ccccc5n34)CC2)c1C		3.35 µM (active)
O=C(Nc1ccccc1OCc1cc(=O)n2ccccc2n1)Nc1ccccc1C(F)(F)F	64.6%	
O=C1NC(=NC2CCCC2)C2(CCN(Cc3ccsc3)C2)N1c1cccnc1 (stereo unspecified)	-11.2%	
Oc1ccccc1CN1CCCC(N2CCN(c3cccc(C(F)(F)F)c3)CC2)C1 (stereo unspecified)		1.33 µM (active)
O=C(NCc1ccc(N2CCCC2)cc1)C1CCCN(c2cnn(Cc3ccccc3)c(=O)c2)C1 (stereo unspecified)		10.6 µM (active)
CN1C(=O)CCC2(C(=O)O)CCCC=C12 (stereo unspecified)	19.8%	
CCc1ccc(Oc2c(C(F)(F)F)oc3c(CN4CCN(CC)CC4)c(O)ccc3c2=O)cc1		0.376 µM (active)
CCOC(=O)c1c(C)[nH]c(C(=O)OCc2c(C)noc2C)c1C	13.1%	
CCn1c(SCC(=O)NCCc2ccccc2)nc2sc3c(c2c1=O)CCN(C)C3		5.31 µM (active)
CCOC(=O)c1cnc2ccc(OC)cc2c1Nc1ccc(N2CCN(C)CC2)cc1		1.68 µM (active)
COc1ccc(-c2noc(N3CCN(c4ccc(C)cc4)C(C)C3)n2)cc1OC (stereo unspecified)	19.4%	
CC(OC(=O)CCc1cc(C(C)(C)C)c(O)c(C(C)(C)C)c1)C(=O)NC1CC1 (stereo unspecified)		4.73 µM (active)
O=C(Nc1nc2ccccc2n1Cc1ccccc1)c1ccc(COc2ccccc2[N+](=O)[O-])o1		16.8 µM (active)
COc1cccc(NC(=O)Cn2cccc2-c2nc(-c3ccc(OC)c(F)c3)no2)c1		6.68 µM (active)
Cc1cn2nc(C(=O)Nc3ccc(N(C)C)cc3)cc2c(N(C)Cc2ccccc2)n1		15 µM (active)
CCOc1ccc(CCNC(=O)c2ccc3c(c2)N(Cc2ccccc2F)C(=O)c2ccccc2S3=O)cc1OCC (stereo unspecified)		10.6 µM (active)
COc1ccc(C(=O)/C=C/Nc2cc(C)ccn2)cc1	4.09%	
COc1ccc(-c2ccc3ncc(Nc4cccc(C(F)(F)F)c4)n3n2)cn1		12.2 µM (active)

SMILES	activity change, negative = inhibition	Potency
CC(=O)Nc1ccc(CN2CCn3c(nn(-c4ccc(Cl)cc4)c3=O)C2)cc1	14.2%	
O=C(Nc1cccc(C(F)(F)F)c1)O[C@@H]1CO[C@H]2[C@@H]1OC[C@@H]2NS(=O)(=O)c1cccs1	12.6%	
COc1cc(NC(=O)c2ccc(N)nc2)cc(C(=O)Nc2cccc(C(F)(F)F)c2)c1		5.31 µM (active)
CCn1cc(C(=O)N[C@@H](CCSC)C(=O)NC(C)(C)CO)c(=O)c2cc3c(cc21)OCO3		2.99 µM (active)
CCOC(=O)c1c(CN2CCCCC2)n(C)c2cc(Br)c(O)cc12		7.5 µM (active)
Cc1ccc(OCC(=O)Nc2ccccc2C(=O)OCc2cc(=O)n3ccsc3n2)cc1	36.1%	
COc1ccc(-c2ccc3c(n2)CN(Cc2csc(C)n2)C(=O)CO3)cc1F	-22.2% [at 43.1 µM]	
COc1ccc(C(=O)N2CCC3(CC2)COc2ccccc2CN3)cc1		10.6 µM (active)
CCc1cc2c(=O)c(-c3cnn(-c4ccccc4)c3)c(C)oc2c(CN2CCCCC2)c1O		1.33 µM (active)
COc1ccc(-n2nc(C3CCN([S+](=O)([O-])c4cccc(C(F)(F)F)c4)CC3)[nH]c2=O)cc1	0%	
O=C1NCCCCCN(C(=O)c2ccsc2)[C@@H]2C[C@@H](C(=O)N3CCc4ccccc4C3)C[C@H]12	-27.2%	
CCN(C(=O)CSc1nc(-c2ccc(C(C)C)cc2)no1)c1ccccc1		0.944 µM (active)
CCn1cc(CN2CC(Oc3ccc(-c4noc(-c5ccncc5)n4)cc3)C2)cn1		13.3 µM (active)
CC(=O)Nc1ccc(CN2CCC3(CC2)CNc2ccccc2[S+](=O)([O-])N3)cc1	0%	
CCc1cccc(NC(=O)N2CCc3nc4cc(-c5ccc(OC)cc5)[nH]n4c(=O)c3C2)c1	-5.7%	
Cc1ccc(C)c(OC(=O)CSc2nnc(-c3cccs3)o2)c1	13%	
CCOc1ccccc1NC(=O)Cn1c(-c2ccccc2)nc(C)cc1=O	-19.7%	
COc1ccc(-c2cc(N3CCCC(NC(=O)c4cccc(F)c4)C3)n[nH]2)cc1 (stereo unspecified)	-11.7%	
Cc1nc2c(c(-c3ccc(O)cc3)n1)CN(C(=O)c1cccc(Cl)c1)CC2	1.23%	
O=C(Nc1ccc(Cl)cc1)c1cc2c(-c3ccccc3)nn(-c3ccccc3)c2s1		2.37 µM (active)
O=C(/C=C/c1ccccc1)Nc1cccc(C(=O)O)c1	36.5%	
COc1cccc(CNC(=O)N[C@@H]2CN(Cc3ccncc3)C[C@H]2CN(C)C)c1	0%	
COCCN1C(=O)CS(=O)(=O)C12CCN(C(=O)C1(c3ccccc3)CC1)CC2	1.25%	
Oc1cc(Cc2ccccc2)cnc1CN1CCCCC1		0.944 µM (active)

SMILES	activity change, negative = inhibition	Potency
CCN(CC)c1ccc2oc(=O)c(C)nc2c1		6.68 µM (active)
COc1cc(C#Cc2c(-c3cncn3C)n(C)c3ccc(-c4ccc(OC)c(OC)c4)cc23)cc(OC)c1		4.73 µM (active)
C=C(C)COc1ccc(-c2ncncc2-c2ccc(Br)cc2)c(O)c1	-25.8%	
O=C1Nc2ccccc2CN(CC2CC2)C12CCNCC2	1.97%	
Cc1cccc(OCC2(CNCc3cccnc3)C[C@@H](O)[C@@H](O)C2)n1 (stereo partly specified)	26.5%	
COCCNC(=O)C[C@@H]1C[C@H]2O[C@H](CN)[C@@H](O)[C@H]2O1	18.5% [at 57.5 µM]	
CNS(=O)(=O)c1cn(CC(=O)N2CCN(c3ccc(C(C)=O)cc3)CC2)cc1S(=O)(=O)NC	41.4%	
O=C(Nc1ccc(Br)cc1)c1ccc(F)c(S(=O)(=O)NC2CCCCCC2)c1		9.44 µM (active)
CCc1cccc2c(C(CC(=O)N3CCC(C)CC3)c3cccc(C)c3)c[nH]c12 (stereo unspecified)		4.73 µM (active)
Cc1cc[n+](CC(=O)Nc2cccc(C)c2)cc1	28.2%	
COc1cccc(NC(=O)N[C@H]2C[C@@H](c3nc(C)no3)N(C)C2)c1		17.2 µM (active)
CN1N=C2c3ccccc3CCC2C1c1ccc(F)cc1 (stereo unspecified)		5.96 µM (active)
O=C(c1ccco1)N1CC(Oc2cccc(-c3nc(-c4ccccc4)no3)c2)C1	-21.8%	
CCN1CCN(Cc2ccc(NC(=O)c3cc(NC(=O)C4=NN(c5ccccc5)C(=O)C4)cc(OC)c3)cc2C(F)(F)F)CC1		8.41 µM (active)
COc1cc(NC(=O)c2cc([N+](=O)[O-])ccc2NC(=O)CNC2CCCCC2C)cc(OC)c1 (stereo unspecified)		5.96 µM (active)
COc1ccc(-c2cc(C(=O)Nc3cc(OC)cc(C(=O)Nc4cccc(C(F)(F)F)c4)c3)[nH]n2)cc1		5.31 µM (active)
Cc1cc(C)c(CNC(=O)c2cc(-c3cccnc3)cc3c2OCCN3C(C)C)c(=O)[nH]1		19.3 µM (active)
O=C(NCc1nc2ccccc2[nH]1)C1=C[C@@H](c2ccccc2)C[C@@H](OCc2ccc(CO)cc2)O1	23.3%	
CCCN1CCc2c(sc3nc(SC)n(-c4ccccc4)c(=O)c23)C1		2.66 µM (active)
N#CC1CCN(C(=O)c2nc(-c3cccc(C(F)(F)F)c3)c3cnccn23)CC1		16.8 µM (active)
COCCCNC(=O)c1ccc2c(c1)CC(=O)N2Cc1ccccc1	1.11%	
Cc1nc(CCNC(=O)C2CC2)no1	12.3%	
c1ccc(COc2cncc(-c3cccnc3)c2)cc1	1.56%	
Cc1noc(C2CC3(CCN(C(=O)c4cccn4C)CC3)CN2C)n1 (stereo unspecified)	4.95%	

SMILES	activity change, negative = inhibition	Potency
O=C(NCCCNc1ccnc2cc(Cl)ccc12)c1ccccc1F		0.842 µM (active)
Cn1nc(-c2nncn2Cc2ccccc2)c2c1CCN(C(=O)c1[nH]nc3c1COc1ccccc1-3)C2	-14.9%	
Oc1ccc(-c2ccccc2)cc1CN1CCCCCC1		0.266 µM (active)
Cc1ccc(/C=N/NC(=O)c2cc3ccccc3cc2O)o1		5.31 µM (active)
O=C(Nc1nc(-c2ccccn2)cs1)c1ccc(F)c(S(=O)(=O)N2CCOCC2)c1		2.11 µM (active)
COc1cccc(CN(C)C2CCc3ccccc32)c1 (stereo unspecified)	-11.5% [at 43.1 µM]	
Cc1ccc(C2Cn3cnc(C(=O)N4CCC(C(=O)NCc5ccco5)CC4)c3CO2)cc1 (stereo unspecified)	-7.92%	
O=C1CCC2(CCN1)CCN(C(=O)C1CCCCC1)CC2	5.58%	
O=C(CCS(=O)(=O)c1cc(Br)cc2c1N(C(=O)C1CC1)CC2)Nc1ccc(Br)cc1F		3.35 µM (active)
O=C(COc1ccc(F)cc1)N1CCC(c2noc(-c3ccncc3)n2)C1 (stereo unspecified)	-28.6%	
CC1(COc2cccnc2)COc2ccc(C(=O)NCc3ccc(F)cc3)cc2N1 (stereo unspecified)	29.9% [at 43.1 µM]	
COc1ccccc1N(CC(=O)Nc1cc(C)cc(C)c1)S(C)(=O)=O	20.6%	
CN1CCCN(C(=O)C2CCCO2)c2ccccc21 (stereo unspecified)	-0.486%	
Cc1cccc(CCNC(=O)CCS(=O)(=O)c2cc3c(cc2Cl)NC(=O)CO3)c1	22.2%	
O=C1COc2ccc(-c3ccc(Cl)cc3)nc2CN1Cc1ccccc1	24% [at 43.1 µM]	
COc1ccc(-c2nc(Cn3c(SCc4ccccc4F)nc4ccncc43)c(C)o2)cc1OC		8.41 µM (active)
Cc1ccc(C(=O)N2CCc3nc4cc(-c5ccccc5)[nH]n4c(=O)c3C2)cn1	-4.34%	
COc1cc(NC(=O)c2cc(-c3cccs3)on2)c(OC)cc1Cl	4.63%	
CN(Cc1cccn1C)S(C)(=O)=O	30.2% [at 57.5 µM]	
COc1ccc(-c2c3c(nc4sc(C(=O)Nc5ccc(Cl)cc5)c(N)c24)CC(C)(C)CC3=O)cc1		0.376 µM (active)
CCCc1nnc(C[C@@H]2C[C@@H](C(C)C)[C@H](CN3CCC[C@H]3CO)C=C2C)o1		17.2 µM (active)
COc1ccc(-c2c(C)nn3c(N)c(C#N)cnc23)cc1OC		1.68 µM (active)
Cc1ccsc1-c1[nH]nc2ncc(-c3ccccc3)nc12	0% [at 57.5 µM]	
CCOCCCn1c(=N)c(C(=O)NCc2cccnc2)cc2c(=O)n3ccccc3nc21	35.7%	
